Experimental data from PubChem BioAssay (NCATS).
Several values for one entry are separate records, joined by “and”; a condition that tells them apart may be missing. Equal entries are not always repeated. Records with an inconclusive call do not appear. Some compounds were tested as several samples or in several runs, with calls that do not always agree. Activity calls are given as the source filed them. The call rests on the fitted dose curve; in most records, active means well fitted activation curve with a large enough effect; inconclusive means small, poorly fitted or top-dose-only effect; inactive means no such curve, though single readings can be large or run the other way.

What follows are compounds tested against Cellular tumor antigen p53 (Homo sapiens) (UniProt P04637) (assay: Primary qHTS for small molecule compounds that upregulate eGFP-tagged delta133p53alpha (in N-terminal) cells. (AID 2060322; further: nearly all actives have a fitted effect of over 75% in size;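 on activation: cells pre-induced with doxycycline then dosed without doxycycline; series mostly up to about 56 µM; 0% = DMSO vehicle and 100% = reference activator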)). Conditions: NCI-H358 eGFP-delta133p53alpha fluorescence, 24 h; activation: hits give high values.
Excerpt: Assay Development and Screening Technology
National Center for Advancing Translational Sciences (NCATS),
National Institute of Health (NIH), Rockville, Maryland
Cellular senescence (CS) is one of the hallmarks of aging and age-related diseases. Senescent cells are characterized by an irreversible growth arrest, an increase in senescence-associated beta-galactosidase (SA-beta-gal) activity and p16INK4a expression, an activation of the DNA damage response pathways, and the emergence of a senescence-associated secretory phenotype (SASP).
Delta133p53alpha, a human/primate-specific p53 protein isoform, delays or inhibits the induction of CS and SASP in various types of human cells, including progeria-derived fibroblasts, primary normal astrocytes, and CD8+ T lymphocytes. Induction of delta133p53alpha with small molecule compounds may provide therapeutic opportunities for inhibition of senescence/SASP-associated pathologies in progeria syndromes, astrocyte-mediated neuroprotection in neurodegenerative diseases, and possibly prevention and treatment of a wider range of senescence- and aging-associated diseases.
Here we report the development and validation of a cell-based quantitative high throughput screening (qHTS) assay in 1,536-well format. This qHTS assay uses the NCI-H358 cell line with doxycycline-inducible expression of enhanced green fluorescent protein (eGFP)-tagged delta133p53alpha, which allows efficient and highly quantitative measurement of the protein levels.
PROTOCOL TABLE (as described by Inglese J, Shamu CE and Guy RK. 2007)
SEQUENCE No. (e.g., 1, 2, 3, etc.); […] (e.g., Cells, Incubation, Reagent, etc.); VALUE; DESCRIPTION.
1; Cells; 4uL; 800 doxycycline treated cells / well in doxycycline-free media, 1536-well black, clear-bottom low base Aurora microplates.
2; Compounds; 23 nL; Kalypsis pin tool (Wako) equipped with 1536-well pin heads, 5-azacytidine positive control.
3; Incubation; 24 hr; 37C, 5% CO2; 95% relative humidity.
4; Aspiration; 1x; BioTek EL406 washer dispenser (Agilent).
5; Fixing; 3.5% paraformaldehyde, BioTek EL406 washer dispenser (Agilent).
6; Washing; 1x PBS; BioTek EL406 washer dispenser (Agilent).
7; Nuclei staining; 1:1000 dilution of Hoechst 33342 (Thermofisher), BioTek EL406 washer dispenser (Agilent).
8; Incubation; 20 min; in the dark at room temperature.
9; Washing; 2x, 1x PBS (ThermoFisher), BioTek EL406 washer dispenser (Agilent).
10; Reagent; 10 uL; 1x PBS per well, sealed with clear adhesive tape.
NOTES (numbers refer to sequence numbers above).
1. NCI-H358 cells expressing eGFP-tagged delta133p53alpha were grown in T75 culture flasks and treated with doxycycline for 24h, at 10 ng/ml for eGFP-D133p53a cells (N-terminal cell) and 100 ng/ml for D133p53a-eGFP cells (C-terminal cells). Cells were trypsinized, counted using a Counted 3 Automated Cell Counter (Thermo Fisher), and diluted to a concentration of 200,000 cells/ml. A Multidrop Combi Reagent Dispenser (ThermoFisher) was used to dispense 800 cells/well in […] of doxycycline-free media, into 1536-well black/clear bottom low base plates (AuroraMicroplates).
2. After plating cells, 23 nl of compound library, DMSO vehicle control or positive control (5-azacytidine) were transferred by Pin Tool (Wako). The plate map layout was the same for each plate: (column 1) non-doxycycline treated cells + DMSO vehicle control; (column 2) doxycycline treated cells + DMSO vehicle control baseline; (column 3) doxycycline treated cells + positive control 57.5 uM final concentration 5-azacytidine; (column 4) doxycycline treated cells + serial dilution of 5-azacytidine, 16-point 1:2 titration spanning 1.8 nM to […] final concentration; (columns 5-48) doxycycline treated cells + titration of library compounds.
3. Cells were incubated at 37 °C, 5 % CO2, 95% RH with breathable metal lid for 24h.
4-10. […] After two washes, 10 ul of 1X PBS (Thermo Fisher) was dispensed to each well. Clear adhesive plate seals (VWR) were applied and plates stored at 4 °C.
11. […]
Potency means the concentration at half of the fitted maximal effect.

Sequence of Cellular tumor antigen p53 (Homo sapiens) (P04637 whole entry, looked up): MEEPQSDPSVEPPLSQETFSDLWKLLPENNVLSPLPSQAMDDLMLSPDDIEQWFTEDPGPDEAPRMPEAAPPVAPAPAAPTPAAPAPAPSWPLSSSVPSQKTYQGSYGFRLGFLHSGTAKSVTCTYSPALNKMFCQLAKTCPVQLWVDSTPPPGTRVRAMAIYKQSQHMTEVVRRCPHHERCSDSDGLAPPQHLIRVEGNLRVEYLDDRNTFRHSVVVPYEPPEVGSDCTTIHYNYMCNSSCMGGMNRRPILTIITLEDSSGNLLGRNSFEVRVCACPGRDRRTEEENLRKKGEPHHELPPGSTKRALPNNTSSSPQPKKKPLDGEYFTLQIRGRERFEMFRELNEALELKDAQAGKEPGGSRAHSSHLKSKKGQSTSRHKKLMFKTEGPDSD

Row | SMILES | activation | Potency
1 | CC[N+](C)(C)c1cccc(O)c1 | 3.57% (inactive) | –
2 | Cn1c(=O)c(-c2c(Cl)cccc2Cl)cc2cnc(Nc3ccc(N4CCOCC4)cc3)nc21 | -42.1% (inactive) | –
3 | NC(=O)c1ncn([C@@H]2O[C@H](CO)[C@@H](O)[C@H]2O)c1O | -26.8% (inactive) and 40.7% (inactive) | –
4 | COc1cc(C(C)=O)ccc1O[C@@H]1O[C@H](CO[C@@H]2O[C@@H](C)[C@H](O)[C@@H](O)[C@H]2O)[C@@H](O)[C@H](O)[C@H]1O | -13% (inactive) | –
5 | COC(=O)C1=CO[C@@H](O[C@@H]2O[C@H](CO[C@@H]3O[C@H](COC(=O)/C=C/c4ccc(O)cc4)[C@@H](O)[C@H](O)[C@H]3O)[C@@H](O)[C@H](O)[C@H]2O)[C@@H]2C(CO)=CC[C@H]12 | -3.05% (inactive) | –
6 | COc1cc(N2CCC(N3CCN(C)CC3)CC2)ccc1Nc1ncnc(Nc2ccccc2S(=O)(=O)C(C)C)n1 | – | 24.3 µM (active) and 26.9 µM (active)
7 | COc1cc(O)cc(C)c1C(=O)OC1C(CO)OC(n2ccc(=O)[nH]c2=O)C1OC(C)=O (stereo not given) | -6.11% (inactive) | –
8 | CC1C(=O)CC2C3C(O)CC(C(=O)O)C12CC3(C)C (stereo not given) | 1.53% (inactive) | –
9 | C[C@@H](NCc1cc2ccccc2[nH]1)c1cccc2ccccc12 | -11% (inactive) | –
10 | C[C@@H]1O[C@@H](O[C@H]2[C@H](O)[C@@H](O[C@@H]3O[C@H](CO)[C@H](O)[C@H](O)[C@H]3O)[C@H](O[C@H]3CC[C@@]4(C)C(CC[C@]5(C)C4CC=C4[C@@H]6CC(C)(C)CC[C@]6(C(=O)O[C@@H]6O[C@H](CO)[C@@H](O)[C@H](O)[C@H]6O)CC[C@]45C)C3(C)C)O[C@@H]2C(=O)O)[C@H](O)[C@H](O)[C@H]1O (stereo not given in full) | 5.34% (inactive) | –
11 | COc1ccc(C2CC(c3ccccc3)=NN2c2ccc(S(N)(=O)=O)cc2)cc1 (stereo not given) | -16.2% (inactive) | 21.7 µM (active)
12 | CC1=CC2(O)/C=C/C(C)(O)CC(O)/C=C/C(=O)OC23C(=O)NC(CC(C)C)C3C1C (stereo not given) | -2.29% (inactive) | –
13 | COc1ccc(-c2c(-c3cc(C(=O)O)ccn3)ncn2C)cc1 | -2.33% (inactive) | –
14 | COC(=O)C1C(c2ccc(O)cc2)C(C(=O)O)C1c1ccc(O)cc1 (stereo not given) | -18.3% (inactive) | –
15 | COC(=O)Nc1ccc(-c2nc(N3CCOCC3)c3cnn(C4CCN(Cc5cccnc5)CC4)c3n2)cc1 | 9.82% (inactive) | –
16 | Oc1cc(O)cc(/C=C/c2ccc(O)c(O)c2)c1 | 11.9% (inactive) | –
17 | COCCCNC(=O)c1ccc(Cn2c(=O)c3ccccc3n(Cc3ccc(C(C)C)cc3)c2=O)cc1 | 7% (inactive) | –
18 | CCC(=O)OCC(=O)[C@@]1(OC(=O)CC)[C@@H](C)C[C@@H]2[C@H]3CCC4=CC(=O)C=C[C@]4(C)[C@@]3(F)[C@@H](O)C[C@@]21C | 3.16% (inactive) | –
19 | C[C@@]1(C(=O)O)CCC[C@@]2(C)C3=CC[C@H]4C[C@@]3(CC[C@H]12)CC4(O)CO (stereo not given in full) | -2.29% (inactive) | –
20 | Cc1cc(NS(=O)(=O)c2ccc(N)cc2)nc(C)n1 | -13.4% (inactive) | –

Row | SMILES | activation | Potency
21 | CC(C)(O)c1ccn2c(-c3ccc(F)c(-c4ccc(F)cc4C#N)c3)cnc2c1F | -22.4% (inactive) | –
22 | C=CCSCC1Nc2cc(Cl)c(S(N)(=O)=O)cc2S(=O)(=O)N1 (stereo not given) | -36.8% (inactive) | –
23 | CC1(C)CC[C@]2(C(=O)O[C@@H]3O[C@H](CO)[C@@H](O)[C@H](O)[C@H]3O)CC[C@]3(C)C(=CCC4[C@@]5(C)C[C@H](O)[C@H](O[C@@H]6OC[C@@H](O)[C@H](O)[C@H]6O)[C@@](C)(CO)C5CC[C@]43C)C2C1 (stereo not given in full) | 11.6% (inactive) | –
24 | CC(C)COC(=O)OCN1C(=O)CN(CCN2CC(=O)N(COC(=O)OCC(C)C)C(=O)C2)CC1=O | -13.5% (inactive) | –
25 | O=c1ccn([C@@H]2O[C@H](CO)[C@H](O)[C@H]2O)c(=O)[nH]1 | 8.95% (inactive) | –
26 | CC(C)=CCc1ccc(Oc2c(O)cc(C)cc2CO)c(C(=O)O)c1O | 3.82% (inactive) | –
27 | Nc1cccc2c1C(=O)N(C1CCC(=O)NC1=O)C2=O (stereo not given) | 28.8% (inactive) | –
28 | Cc1cc(=O)oc2cc(O)ccc12 | -17.5% (inactive) and -1.39% (inactive) | –
29 | C/C(=C(/OCCOc1ccc(Cl)cc1)c1ccc(Cl)cc1Cl)n1ccnc1 | 7.53% (inactive) | –
30 | CCOC(=O)Oc1ccc(CCNC(=O)[C@H](CCSC)NC(C)=O)cc1OC(=O)OCC | 16.4% (inactive) | –
31 | CC12CCC(C(OC3OC(COC4OCC(O)(CO)C4O)C(O)C(O)C3O)C1)C(C)(C)O2 (stereo not given) | -13.4% (inactive) | –
32 | O=C(NCc1ccc(OC(F)(F)F)cc1)C1c2ccccc2C(=O)N1C1CCOCC1 (stereo not given) | -5.73% (inactive) | –
33 | CCCOc1ccn2c(C(C)=O)cc(-c3ccccc3S(C)(=O)=O)c2c1 | -0.333% (inactive) | –
34 | CCN(CC)CCNC(=O)c1ccc(NS(C)(=O)=O)cc1 | -1.7% (inactive) | –
35 | CN(CC1(C)CCCO1)S(=O)(=O)c1ccc(Cl)c(S(N)(=O)=O)c1 (stereo not given) | -1.69% (inactive) | –
36 | N[C@@H](CCCC(=O)O)C(=O)O | -8.81% (inactive) | –
37 | O=C(/C=C/c1ccc(O)cc1)O[C@H]1[C@@H]2C=CO[C@@H](O[C@@H]3O[C@H](CO)[C@@H](O)[C@H](O)[C@H]3O)[C@@H]2[C@@]2(CO)O[C@@H]12 | -7.63% (inactive) | –
38 | CN(C)CCOc1cc(NS(=O)(=O)c2c(Cl)cc(C(F)(F)F)cc2Cl)ccc1Cl | 0.477% (inactive) | –
39 | Cc1cc(O)c2ccccc2c1O | – | 34.7 µM (active)
